Active and inactive are the calls of the source. How the calls were made is not given here.

For 17 compounds, inhibition results are on record in PubChem BioAssay.

Pantothenate synthetase (Mycobacterium tuberculosis (strain ATCC 25618 / H37Rv)), sequence (P9WIL5 whole entry, looked up): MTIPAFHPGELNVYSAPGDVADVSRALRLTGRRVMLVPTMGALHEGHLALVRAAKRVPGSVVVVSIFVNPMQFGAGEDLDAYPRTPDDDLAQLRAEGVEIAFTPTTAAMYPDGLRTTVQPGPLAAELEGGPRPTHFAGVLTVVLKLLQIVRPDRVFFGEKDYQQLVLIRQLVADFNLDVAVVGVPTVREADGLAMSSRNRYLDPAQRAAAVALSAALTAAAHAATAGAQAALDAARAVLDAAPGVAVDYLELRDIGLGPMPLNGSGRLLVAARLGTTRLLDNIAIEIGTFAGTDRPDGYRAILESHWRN

The assay addresses Pantothenate synthetase (Mycobacterium tuberculosis (strain ATCC 25618 / H37Rv)) (UniProt P9WIL5). As to the kind of experiment: Recombinant Mtb pantothenate synthetase (PanC) inhibitors, coupled enzyme, confirmatory (AID 375).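 Further: 0% = full reaction with vehicle and 100% = no enzyme background.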 The settings on record: coupled enzyme assay; at 10 µM, stronger effect = higher value.
In general, inhibition refers to the change of the read-out against control, counted positive when it falls. Consider `COc1cc(C2Oc3cc(C4Oc5cc(O)cc(O)c5C(=O)C4O)ccc3OC2CO)ccc1O` (configuration not stated), for which the inhibition was 0% (inactive).
As for `CCOC(=O)c1c(NC(=O)c2cccs2)sc2c1CCN(C(=O)OCC)C2`, the inhibition was 0% (inactive).
As for `Cc1ccc(OC(=O)CCc2c(C)nc3ncnn3c2C)cc1`, the figure is 0% (inactive); as for `Cc1cccc(CN2CCN(C(c3ccccc3)c3ccc(Cl)cc3)CC2)c1` (configuration not stated), 11% (inactive); as for `Cc1ccc(C)c(NC(=O)CSc2nnc(-c3ccccc3)o2)c1`, 5% (inactive).
On to `O=C(CSc1nnc(CNC(=O)c2c(F)cccc2Cl)o1)c1ccccc1`, for which the inhibition was 0% (inactive).
In the case of `O=C(NCCN1CCOCC1)c1ccc2c(c1)N(Cc1ccccc1F)C(=O)CS2`, the inhibition was 0% (inactive).
The figure for `CCOC(=O)CSC1=C(C#N)C(c2ccc(C)o2)CC(=O)N1` (configuration not stated) is 0% (inactive); for `CC1CCCCN1CCNC(=O)C1CCN(S(=O)(=O)c2cccc3cccnc23)CC1` (configuration not stated) it is 0% (inactive).
As for `O=C(CSc1nnc(-c2ccccc2Br)o1)Nc1cccc2ccccc12`, the figure is 2% (inactive); as for `Cc1cccc(NC(=O)c2ccccc2O)c1C`, 0% (inactive).
For the compound `CC(C)COc1ccc(C2NC(=O)NC2=O)cc1` (configuration not stated), the inhibition was 0% (inactive).
For the compound `c1cncc(-c2nnc(-c3ccco3)o2)c1`, the inhibition was 4% (inactive).
As for `CC1Cn2c(nnc2-c2ccc(F)cc2)S1` (configuration not stated), the inhibition was 6% (inactive).
As for `CC(=O)N1CCN(S(=O)(=O)c2ccc(S(=O)(=O)NC3CC3)cc2)CC1`, the inhibition is 3% (inactive).
On to `CCOC(=O)N1CCC2(O)CCCCC2C1c1ccc(F)cc1` (configuration not stated), for which the inhibition was 1% (inactive).
Turning to `CCOC(=O)CSc1nnc(-c2ccc(S(=O)(=O)N3CCOCC3)cc2)n1-c1ccccc1`, the inhibition was 3% (inactive).
